Experimental data taken from PubChem BioAssay AID624330 (Southern Research Specialized Biocontainment Screening …, 2012).
Out of some 340,000 compounds screened, about 2,100 (0.62%) were called active.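 The calls were made as follows: active = first-screen hits whose inhibition reached a set limit at any dose in the follow-up dose series; inconclusive = inhibition above the set first-screen limit but never retested; inactive = the rest.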 The list is a sample of the results. Entries with a potency or affinity are not part of this list.

These molecules were tested against Rac GTPase-activating protein 1 (Homo sapiens) (UniProt Q9H0H5) (assay: MgcRacGAP GTPase-activating activity inhibitors, confirmation, biochemical, ADP Hunter fluorescence, primary and confirmatory (AID 624330;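 also: fluorescence reports GDP produced by GAP-driven GTP hydrolysis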)). Details: MgcRacGAP-stimulated Rac1 GTP hydrolysis, at 30 µM, stronger effect = higher value, GST-tagged Rac1 F28L mutant substrate.
Chain of Rac GTPase-activating protein 1 (Homo sapiens) (Q9H0H5 whole entry, looked up): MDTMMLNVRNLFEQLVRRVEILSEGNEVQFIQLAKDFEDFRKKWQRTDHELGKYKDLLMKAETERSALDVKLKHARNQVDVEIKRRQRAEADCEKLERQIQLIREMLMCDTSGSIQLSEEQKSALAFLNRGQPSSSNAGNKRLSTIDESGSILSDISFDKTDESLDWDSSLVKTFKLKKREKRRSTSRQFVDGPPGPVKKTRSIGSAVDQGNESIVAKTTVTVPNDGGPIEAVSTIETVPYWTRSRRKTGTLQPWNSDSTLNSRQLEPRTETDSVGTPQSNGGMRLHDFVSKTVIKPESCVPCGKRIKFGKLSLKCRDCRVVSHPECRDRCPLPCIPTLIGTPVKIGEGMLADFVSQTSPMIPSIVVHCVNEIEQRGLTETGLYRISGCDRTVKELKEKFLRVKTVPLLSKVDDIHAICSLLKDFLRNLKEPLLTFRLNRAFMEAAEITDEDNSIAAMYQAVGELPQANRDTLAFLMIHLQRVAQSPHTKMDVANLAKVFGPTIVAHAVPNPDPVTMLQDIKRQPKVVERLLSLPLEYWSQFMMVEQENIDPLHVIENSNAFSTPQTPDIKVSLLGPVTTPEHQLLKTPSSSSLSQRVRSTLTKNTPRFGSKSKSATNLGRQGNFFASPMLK

inhibition, inactive:
Fc1ccc(C2CC(c3ccco3)n3ncnc3N2)cc1 (stereo not drawn) -3.61%
Cc1cc(C(=O)Nc2sccc2C(N)=O)c(C)o1 2.82%
CCc1ccc2oc(C(=O)Nc3cccnc3)c(C)c2c1 3.43%
COc1ccc(NC(=O)NC(C)c2ccccc2)cc1 (stereo not drawn) 7.88%
CN1CCN(c2nc3ccccn3c(=O)c2/C=C(\C#N)S(=O)(=O)c2ccccc2)CC1 10.8%
O=C(CCN1C(=O)C2C3CC(C(Br)C3Br)C2C1=O)OCC(=O)c1ccccc1 (stereo not drawn) 7.46%
O=C(CNS(=O)(=O)c1ccc(Cl)cc1)NC1CCCCC1 -0.07%
Cc1cc(C(=O)NCc2ccc(F)cc2)n(-c2ccccc2)n1 12.3%
COc1ccc(CN2CCN(CCCc3ccccc3)C(CCO)C2)c(OC)c1 (stereo not drawn) 3.22%
COc1cccc(N2CCN(Cc3ncc(-c4ccccc4)o3)CC2)c1 7.37%
CC(C)n1c(/N=C/c2c[nH]c3ccccc23)nc2ccccc21 1.11%
Cc1cc(=O)[nH]c(N/N=C/c2c[nH]c3ccccc23)n1 22.9%
COc1ccc(/C=N/Nc2nc3ccccc3[nH]2)c(OC)c1OC 12.8%
Cc1ccc(/C=N/Nc2nc3ccccc3[nH]2)s1 -6%
Cc1cc(N/N=C/c2c[nH]c3ccccc23)c2ccccc2n1 -1.16%
Cc1ccccc1/C=N/Nc1nc2ccccc2[nH]1 18.4%
Cn1c(/N=C/c2c[nH]c3ccccc23)nc2ccccc21 8.49%
Fc1c(F)c(F)c(N/N=C/c2c[nH]c3ccccc23)c(F)c1F 3.69%
Cc1ccc(-c2nc(C3CCN(S(C)(=O)=O)CC3)no2)cc1 10.6%
O=C1NC(Cc2ccccc2)c2nc3ccc(Cl)cc3c(=O)n2-c2ncccc21 (stereo not drawn) 7.29%
CC(NS(C)(=O)=O)C(c1cccs1)N1CCN(C)CC1 (stereo not drawn) 10.3%
CCOC(=O)N1CCN(CC(O)COc2ccc(C(C)C)c(C)c2)CC1 (stereo not drawn) 5.78%
COCC1CCCCN1C(=O)c1ccc(OC2CCN(CCc3ccccc3)CC2)cc1 (stereo not drawn) 10.2%
COC(=O)c1cc(S(=O)(=O)N2CCC(c3cc(OC)ccc3OC)C2)c[nH]1 (stereo not drawn) 8.61%
Cc1ccc(-c2sc(C)nc2CC(=O)O)cc1 13.9%
O=C(Nc1cccc(-n2cnnn2)c1)c1cc(Cl)nc(Cl)c1 9.64%
COc1ccccc1/C=C/C(=O)OCc1nc2ccccc2c(=O)[nH]1 7.19%
CC(C)(Oc1ccc(Cl)cc1)C(=O)NC1CC1 7.55%
CCC(C)c1ccc(OCC(=O)Nc2ccc3c(c2)C(=O)NC3=O)cc1 (stereo not drawn) 5.62%
c1ccc(-c2ccccc2OCCCCN2CCCCC2)cc1 29.3%
C=CCNC(=S)N/N=C(\C)c1ccc(-n2ccnc2)cc1 -11.5%
CN(CC(=O)Nc1ccc(Cl)c(Cl)c1)C1CCCCC1 23.1%
COc1ccc(NC(=O)CN(C)C2CCCCC2)cc1Cl 12.2%
CC1CCCCN1CC(=O)Nc1ccc2c(c1)OC(F)(F)O2 (stereo not drawn) -6.38%
CN(CC(=O)Nc1ccc(S(N)(=O)=O)cc1)C1CCCCC1 1.98%
CN(CC(=O)Nc1ccc(Cl)cc1)C1CCCCC1 9.37%
O=C(CN1CCOCC1)Nc1ccc2c(c1)OC(F)(F)O2 1.95%
c1ccc(Cc2nc3ccccc3o2)cc1 8.84%
CCN(c1ccccc1)S(=O)(=O)c1ccc(C(=O)Nc2cccc(NC(C)=O)c2)cc1 5.09%
COc1ccc(/C=C2\SC(=S)N(CCC(=O)Nc3ccc(C(=O)O)cc3)C2=O)cc1OC 0.85%
COCC(=O)Nc1ccc(F)cc1 -1.69%
O=C(COC(=O)c1ccc(O)cc1)Nc1ccccc1 10.2%
CC(=Nc1ccccc1)Nc1ccccc1 5.11%
O=C(Cc1ccccc1)Nc1ccc(C(=O)Nc2ccc(O)cc2)cc1 24.4%
CC(=O)Nc1ccc(N=NN2CCOCC2)cc1 4.54%
O=C(CC(=O)Nc1ccc(F)cc1)Nc1ccc(F)cc1 5.61%
NC(=Nc1ccccc1)Nc1ccccc1 7.17%
CC(=O)Nc1ccc(N=Nc2ccccc2)cc1 0.87%
CCC(Oc1ccccc1)C(=O)Nc1ccccc1N1CCCC1 (stereo not drawn) 7.77%
CNC(=O)c1oc(-c2ccccc2)nc1C 10.8%
O=C(COC(=O)C1CC(=O)N(c2ccc3c(c2)OCCO3)C1)Nc1ccc2c(c1)CCC2 (stereo not drawn) 8.9%
O=C1CC(NS(=O)(=O)c2cccnc2)CN1c1cccc(F)c1 (stereo not drawn) 6.2%
COC(=O)C(C(=O)N1CCN(C)CC1)C1CCCCCC1 (stereo not drawn) -1.36%
Cc1ccc(NC(=O)c2cc(S(=O)(=O)N3CCOCC3)ccc2Cl)cc1S(=O)(=O)N1CCOCC1 9.95%
Cc1ccc(Nc2nc3ccccc3n3cnnc23)c(Cl)c1 5.8%
CCN(CC)C(=O)Cn1cc(C(=O)C(=O)NCCc2c[nH]c3ccccc23)c2ccccc21 7.03%
CCN(CC)CCN(C(=O)c1cc2ccccc2cc1OC)c1nc2ccc(F)cc2s1 6.61%
COc1ccc(CN2CCCCCC2)cc1 18.2%
COc1cc(OC)c(OC)cc1CN1CCN(Cc2ccc(C(F)(F)F)cc2)CC1 24.6%
COc1cc(CN2CCN(C(O)(c3ccccc3)c3ccccc3)CC2)cc(OC)c1OC 27.9%
FC(F)(F)c1ccc(CN2CCCCCC2)cc1 16.1%
O=C(O)CC1(CC(=O)NCc2cc(F)cc3c2OCOC3)CCCCC1 5.25%
CN(CCc1cn[nH]c1)C(=O)CC1C(=O)NCCN1Cc1ccccc1C(F)(F)F (stereo not drawn) -8.64%
Cc1ccc(C(=O)NC(=O)CSc2ncccc2C(=O)O)cc1 1.2%
Cc1ccc(S(=O)(=O)NN2C(=O)c3ccccc3NC2(C)C)cc1 6.9%
CC[C@H](C)[C@H](NC(N)=O)C(=O)Nc1ccc2c(c1)OCO2 3.75%
N#Cc1ccccc1S(=O)(=O)N1CCC(C(=O)Nc2cccc(C(=O)NC3CC3)c2)CC1 -0.25%
CCOC(=O)c1cc(CC)sc1/N=C/c1c(O)ccc2ccccc12 8.65%
CCOC(=O)c1c(/N=C/c2ccc(OC)cc2O)sc2c1CCN(C)C2 17%
CCOC(=O)c1c(/N=C/c2ccc(C)cc2O)sc2c1CCC2 5.81%
Cc1cc(C(=O)O)ccc1N=Cc1c(O)ccc2ccccc12 3.39%
N#Cc1ccc(OCC(=O)N2CCN(C(=O)c3ccco3)CC2)cc1 3.79%
Cc1cc(COc2ccccc2OCc2cc(C)no2)on1 9.58%
CCOC(=O)c1c(N)sc2c(OCC)c(Br)ccc12 5.92%
CCOC(=O)c1c(NC(C)=O)sc2c(O)c(Br)ccc12 4.12%
CCOC(=O)c1c(NC(C)=O)sc2c(OC)c(Br)ccc12 -9.05%
CCOC(=O)c1c(N)sc(N)c1C(=O)OCC 7.17%
CN(CC(=O)Nc1ccc(F)cc1)C(=O)COC(=O)CCN1C(=O)C2CC=CCC2C1=O (stereo not drawn) 2.06%
O=C(CSc1nc(=O)n(CCN2CCOCC2)c2c1CCCC2)Nc1ccc([N+](=O)[O-])cc1 -4.11%
COc1ccc(NC(=O)NNC(=O)C(C)Oc2ccc3ccccc3c2)cc1OC (stereo not drawn) 12.5%
CCn1c(=O)c2c3c(sc2n(C)c1=O)CCC3 10.3%
CCn1c(=O)c2c3c(sc2n2cnnc12)CCC3 4.61%
c1ccc(CN2CCC3CC2c2cc(N4CCOCC4)ccc23)cc1 (stereo not drawn) 11.4%
O=C1OCC2=C1C(c1ccc(F)cc1)Sc1ccccc1N2 (stereo not drawn) -0.0633%
CCOC(=O)c1c(C)[nH]c2c1cc(O)c1ccccc12 13.6%
CCOC(=O)c1c(OCC)[nH]c2ccc(O)cc12 7.01%
CS(=O)(=O)N1CCN(c2ccc(NC(=O)CSc3ccc(Cl)cc3)cc2)CC1 3.35%
CCN1/C(=C/c2ccc3cc(C)cc(C)c3[n+]2CC)Sc2cc(C)ccc21 24.3%
CCN1/C(=C/c2ccc3cc(C)ccc3[n+]2CC)Sc2cc(C)c(C)cc21 15.9%
CCN1/C(=C/c2ccc3cc(C)ccc3[n+]2CC)Sc2ccc3sccc3c21 6.5%
CCN1/C(=C/c2ccc3cccc(C)c3[n+]2CC)Sc2ccccc21 17.8%
Cc1ccc2c(c1)S/C(=C\c1cccc[n+]1C)N2CCO 4.89%
C=CC[n+]1c(/C=C2\C=Cc3cc(C)ccc3N2CC)ccc2ccccc21 17.6%
CCN1/C(=C\c2ccc3cc(C)ccc3[n+]2CC)Sc2cc(C)c(C)cc21 5.51%
CCN1/C(=C/c2ccc3ccccc3[n+]2CCCS(=O)(=O)[O-])C=Cc2cc(C)ccc21 5.54%
Cc1ccc2nc(SCC(=O)Nc3ccccc3F)nc(=O)n2c1 3.36%
Cc1ccc(N(CC(=O)NCc2ccco2)C(=O)CCC(=O)Nc2ccccn2)c(C)c1 10.2%
CS(=O)(=O)N(CC(=O)N/N=C/c1cccs1)c1cccc(Cl)c1Cl 11.9%
